# Screening results deposited in PubChem by National Center for Advancing Translational Sciences (NCATS).
# Hits are enriched below; roughly 19% of the tested compounds scored in any of these assays.
# HT1080NT lethal = kills 2HG-producing HT-1080-NT fibrosarcoma cells; HT-1080-NT fibrosarcoma viability, CellTiter-Glo ATP luminescence, 48 h; 1.6% of 360,000 active; Potency, µM (highest dose often 46.1 µM), inactives show at the highest dose activity, negative = less viability, hits mostly cytotoxic;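 note: NT is the 2HG producing partner of a matched IDH1 knockdown line; potency is the fitted concentration of half-maximal effect; 0% = DMSO-treated cells and -100% = media-only wells without cells; nearly all actives have a fitted effect of over 55% in size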
#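 Luminescent CellTiter-Glo readout after 48 hours of compound exposure at 37 degrees C defined viability of HT-1080-NT cells. Activity was normalized to DMSO wells and cell-free media wells; concentration-response curves were fitted and assigned curve classes.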
# DT40 TDP1 no CPT = qHTS for Inhibitors of human tyrosyl-DNA phosphodiesterase 1 (TDP1): qHTS in cells in absence of CPT; DT40 Tdp1-/- hTDP1 cells, no CPT, ATP luminescence, 48 h; Potency, µM (top dose mostly 46.2 µM), without a hit: at the top dose activity change, negative = growth inhibition, most hits filed as inhibitors; 15% of 420,000 active; AID 686978, 2013; note: potency is the fitted concentration of half-maximal effect; nearly all actives have a fitted effect of over 55% in size
#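 Stably hTDP1-transfected Tdp1-null chicken DT40 cells were treated with library compounds minus camptothecin and grown for at least 48 hr at 37 °C, after which cellular ATP was quantified by luminescence.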
# TDP1 cell CPT = growth inhibition of DT40 Tdp1-/-;hTDP1 cells with camptothecin (screen for TDP1 inhibitors) | 12% of 420,000 active | chicken DT40 Tdp1-/-;hTDP1 cells + 20 nM CPT, ATP luminescence, 48 h | Potency, µM (highest dose often 46.2 µM), inactives show top-dose activity change, negative = growth inhibition, usual class: inhibitors; note: potency is the fitted concentration of half-maximal effect; nearly all actives have a fitted effect of over 55% in size
#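 Chicken DT40 Tdp1-/- cells stably complemented with human TDP1 were seeded at 400 cells/well in medium containing 20 nM camptothecin, exposed to pin-transferred compounds, and grown at 37 °C for at least 48 hr. Viability was read as ATP luminescence.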
# HT1080 IDH1KD tx = toxicity to HT-1080 IDH1 knockdown cells (counter line); HT-1080 IDH1 knockdown viability, ATP luminescence, 48 h; Potency, µM (top dose mostly 46.1 µM), inactives show at the top dose activity, negative = toxicity, most hits filed as cytotoxic; 2% of 360,000 active;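 note: potency is the fitted concentration of half-maximal effect; 0% = DMSO wells and -100% = cell-free medium wells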
#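 Luminescent ATP read-out (CellTiter-Glo, 10 min at room temperature) after 48 h compound exposure at 37 °C gave viability of IDH1-knockdown HT-1080 cells. Activity was normalised to DMSO and cell-free wells, then fitted as concentration-response curves.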
# IL1B secr inh = inflammasome signaling inhibition, IL-1 beta readout; THP-1 LPS/ATP IL-1B secretion, AlphaLISA, 16 h; hits give low values; activity change, % at 57.5 µM; 4.7% of 360,000 active; AID 743279; in the data active = activity change below about -50%; inconclusive = mostly about -30% to -49%
#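 Secreted IL-1B measured by AlphaLISA bead assay after 16 h compound exposure of THP-1 cells; compounds (final up to 57.5 uM) added 1 h before LPS (250 ng/mL) and ATP (1.25 mM) stimulation; lower signal means less secretion.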
# Active calls of the source: *; i = inactive; u = inconclusive; x = no result given. Unless noted, calls come from the whole dose curve; as a rule, active = well fitted curve in the direction sought with a large enough effect; inconclusive = small, poorly fitted or top-dose-only effect, or another doubt; inactive = no such curve, though single readings can be large; an effect the other way counts as inactive or inconclusive. Unless noted, % is set by controls: 0 for no effect and ±100 for the full control effect.
SMILES,HT1080NT lethal,DT40 TDP1 no CPT,TDP1 cell CPT,HT1080 IDH1KD tx,IL1B secr inh
Cn1c(=O)n(CCCOc2ccc(Cl)cc2)c2ccccc21,-6%,18µM*,15µM*,-10%,-14
CCc1nc2nc(C)cc(Nc3cccc(C)c3C)n2n1,x,-16%,u,x,x
CCOc1ccc2nc(N3CCN(C(=O)c4ccco4)CC3)sc2c1,x,18µM*,u,x,x
C=CCSc1nnc(NC(=O)C2CC(=O)N(c3ccc4c(c3)OCCO4)C2)s1 (configuration not stated),-1%,13%,-17%,2%,9
Nc1nc2ccccc2n1C(=O)c1cccs1,u,u,u,-14%,-8
COc1ccc(NC(=O)c2sc3cc(C(F)(F)F)cnc3c2-c2cccs2)cc1,-8%,-11%,-26%,-19%,-22
O=C(Nc1nnc(-c2ccc(F)cc2)o1)c1ccco1,0%,u,u,-14%,23
O=C(N(c1ccccn1)c1ccccn1)C12CC3CC(CC(C3)C1)C2,-13%,-2%,0%,-7%,33
CCOC(=O)c1ccc(S(=O)(=O)N2CCN(c3nc(-c4cccs4)nc4ccccc34)CC2)cc1,x,-22%,-20%,x,x
C=CCn1c(=O)c2ccc(C(=O)NCc3ccccc3)cc2n(Cc2ccccc2Cl)c1=O,-3%,7.3µM*,8.2µM*,6%,11
Cc1cccc(C)c1NC(=O)CN1CCN(CCCC(c2ccc(F)cc2)c2ccc(F)cc2)CC1,u,5.8µM*,7.3µM*,12%,-60*
CC(C)NC(=O)c1ccc(CS(=O)(=O)c2ccc(Br)cc2)o1,6%,1%,-19%,9%,9
CC1(C)CC2CC(C)(CN2S(=O)(=O)c2ccc(F)cc2F)C1 (configuration not stated),2%,5.8µM*,u,-1%,14
CCOc1ccc(/C=C/C(O)=C2/C(=O)NC3(C)CC2c2ccccc2O3)cc1OC (configuration not stated),-24%,3.7µM*,5.2µM*,u,-20
COc1ccc(N(CC(=O)N/N=C/c2ccccc2F)S(=O)(=O)c2ccccc2)cc1,-13%,-4%,u,-13%,12
Nc1ncnc2c1ncn2[C@@H]1O[C@H](C(=O)NS(=O)(=O)c2cccs2)[C@@H](O)[C@H]1O,16%,6%,-16%,22%,14
CCCCn1c(=N)n(CC(O)c2ccccc2)c2ccccc21 (configuration not stated),-19%,23µM*,15µM*,-11%,-67*
CCOC(=O)C(=Cc1ccc(OCc2ccc([N+](=O)[O-])cc2)c(OC)c1)C(=O)OCC,21µM*,15µM*,13µM*,u,-101*
C#CCOCCOCCOCCNc1nc(N2CCN(C(=O)C([C@@H](C)CC)n3cc(C(N)COC(=O)C(F)(F)F)nn3)CC2)nc(N2CCN(C(=O)C([C@@H](C)CC)n3cc(C(N)CC(C)C)nn3)CC2)n1 (some centres not stated),10%,-4%,7%,15%,9
Cc1ccccc1-n1c(-c2ccoc2C)n[nH]c1=S,-2%,u,u,7%,37
O=C(NC(=S)N1CCc2ccccc21)c1ccccc1Br,2%,21µM*,18µM*,0%,15
CS(=O)(=O)NCCSCc1ccco1,9%,5%,6%,4%,2
CN(C)c1cnn(-c2ccccc2)c(=O)c1Cl,13%,-6%,-23%,17%,9
CCCCCCC#Cc1cncc(C(=O)NNC(=O)Nc2cc(Cl)cc(Cl)c2)c1,u,u,-4%,21µM*,x
COc1cccc(CNc2ncnc3cc(Cl)ccc23)c1,-8%,u,u,u,-2
SMILES,HT1080NT lethal,DT40 TDP1 no CPT,TDP1 cell CPT,HT1080 IDH1KD tx,IL1B secr inh
O=C(Nc1ccccc1Oc1cccnc1)C1CCCN(Cc2ccccc2O)C1 (configuration not stated),-25%,15µM*,u,-5%,-19
COc1ccccc1NS(=O)(=O)c1ccc(NN=C2CCCCC2)c([N+](=O)[O-])c1,-11%,26µM*,18µM*,-3%,0
Cc1ccc(C)c(N2CCN(CCCNC(=O)Cn3ncc4c([nH]c5ccccc54)c3=O)CC2)c1,x,21µM*,15µM*,x,x
CCOc1ccccc1NC(=O)CSc1ccc([N+](=O)[O-])cc1,2%,-5%,18%,9%,23
O=C(CN1CCN(c2ccccn2)CC1)Nc1ccccc1Br,3%,u,u,0%,19
O=C(Oc1cccc(/C=N/NC(=O)c2ccccn2)c1)c1ccc([N+](=O)[O-])cc1,-26%,u,-19%,-20%,i
CN1CCN(c2ncnc3c2ncn3[C@H]2CN(Cc3cccnc3)C[C@@H](CO)O2)CC1,21%,5%,-23%,16%,4
CCOc1cc(CNc2ccc3cn[nH]c3c2)ccc1OC,-12%,21µM*,u,u,-19
CC(C)C(C(=O)O)N1CCS(=O)(=O)CC1 (configuration not stated),1%,0%,2%,5%,0
O=C(NCCCN1CCC(Cc2ccccc2)CC1)C1CC(=O)N(C2CCCCCC2)C1 (configuration not stated),2%,26µM*,u,-7%,0
CC1=C(c2ccccc2)CCC1=O,10%,4%,2%,5%,23
Cc1ccc(C(=O)NNC(=S)NC(=O)COc2ccccc2)cc1,u,6.5µM*,15µM*,-23%,33
COc1ccc(CNS(=O)(=O)c2ccc(F)c(C(=O)Nc3ccccc3OC)c2)cc1,0%,-1%,-11%,-26%,-2
Cc1c(NC(=O)c2cc([N+](=O)[O-])ccc2N2CCOCC2)cccc1-c1nc2ccccc2o1,x,26µM*,u,x,x
COc1ccc(CC(=O)Nc2ccc3c(c2)CCC3)cc1OC,-2%,9.2µM*,u,-16%,-21
